Data as given in the supplement of paper PMC12067093, “Discovery and optimisation of a covalent ligand for TRIM25 and its application to targeted protein ubiquitination” (Chemical Science, 2025).
The full data set covers some 21,000 targets. This sample favours those with the largest changes.

Compound: Cc1cc(ccc1-c1ccccc1)C(=O)N1CCCN(CC1)C(=O)CCl [compound 10]
Assay: probe-labelled cysteine peptide fold change vs DMSO (competition) (log2 fold change); higher = less target engagement (more negative = stronger competition)
Conditions: 10 µM; THP-1; incubation time: 4 h
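Further: competitive profiling in live THP-1 cells: cysteine peptides tagged with an iodoacetamide desthiobiotin (IA-DTB) probe, intensity after compound treatment relative to DMSO-treated cells.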

Target	probe-labelled cysteine peptide fold change
MYO9B_Q13459_1876_ITTCVEMLIK (UniProt Q13459)	0.0944
NUBP1_P53384_8_MEEVPHDCPGADSAQAGR (UniProt P53384)	1.37
PARP14_Q460N5_509_VTQHLCLK (UniProt Q460N5)	0.0914
NOL9_Q5SY16_637_TVNCLLVGAIAIPHCVLK (UniProt Q5SY16)	-0.0765
NT5C3B_Q969T7_73_IISEECR (UniProt Q969T7)	-0.00671
NOP2_P46087_463_VLLDAPCSGTGVISK (UniProt P46087)	-0.0187
NOMO3_P69849_565_ISIMHEDWCWK<|>NOMO1_Q15155_565_ISIMHEDWCWK<|>NOMO2_Q5JPE7_565_ISIMHEDWCWK (UniProt Q5JPE7+Q15155+P69849)	0.0786
NFKB1_P19838_61_YVCEGPSHGGLPGASSEK (UniProt P19838)	0.0894
NR2F6_P10588_316_AIALFTPDACGLSDPAHVESLQEK (UniProt P10588)	-0.711
NACC2_Q96BF6_393_NTLANSCGTGIR<|>NACC1_Q96RE7_416_NTLANSCGTGIR (UniProt Q96RE7+Q96BF6)	-0.485
PAICS_P22234_266_SESQCR (UniProt P22234)	0.613
PARK7_Q99497_53_DVVICPDASLEDAK (UniProt Q99497)	-0.432
NIPSNAP3A_Q9UFN0_135_QESEITYLVPWCK (UniProt Q9UFN0)	0.151
NT5DC1_Q5TFE4_139_YYFYDNYFDLPGALLCAR (UniProt Q5TFE4)	1.21
MYO6_Q9UM54_790_RVNHWLTCSR (UniProt Q9UM54)	0.104
MYO6_Q9UM54_321_MCTAMK (UniProt Q9UM54)	0.00117
P4HB_P07237_397_KNVFVEFYAPWCGHCK (UniProt P07237)	-0.644

Target	probe-labelled cysteine peptide fold change
P3H1_Q32P28_568_LDTPLYFSYSHLVCR (UniProt Q32P28)	-0.35
OAT_P04181_93_YFDFLSSYSAVNQGHCHPK (UniProt P04181)	0.0237
NRAS_P01111_51_KQVVIDGETCLLDILDTAGQEEYSAMRDQYMR<|>HRAS_P01112_51_KQVVIDGETCLLDILDTAGQEEYSAMRDQYMR (UniProt P01112+P01111)	-0.209
PAK2_Q13177_352_ECLQALEFLHANQVIHR (UniProt Q13177)	0.441
NECTIN2_Q92692_238_ADGVTVTCK (UniProt Q92692)	-0.148
NFX1_Q12986_295_STCDSENLAVINK (UniProt Q12986)	0.0638
OSTC_Q9NRP0_14_VPFLVLECPNLK (UniProt Q9NRP0)	0.025
NFS1_Q9Y697_353_HHYPGCINLSFAYVEGESLLMALK (UniProt Q9Y697)	0.466
PALD1_Q9ULE6_65_VAPVVITYNCK (UniProt Q9ULE6)	0.106
P4HB_P07237_53_YLLVEFYAPWCGHCK (UniProt P07237)	-1.15
NSDHL_Q15738_86_FFLGDLCSR (UniProt Q15738)	-0.104
NUMA1_Q14980_961_QFCSTQAALQAMER (UniProt Q14980)	-0.0783
P4HTM_Q9NXG6_156_PLLFEIPGFLTDEECR (UniProt Q9NXG6)	0.372
PALD1_Q9ULE6_382_AITACAELHDLK (UniProt Q9ULE6)	-0.02
NUP205_Q92621_698_CEEYPLTR (UniProt Q92621)	0.0608
PA2G4_Q9UQ80_85_GIAFPTSISVNNCVCHFSPLK (UniProt Q9UQ80)	0.203
NOTCH2_Q04721_427_GADCTEDVDECAMANSNPCEHAGK (UniProt Q04721)	0.149

Same assay, conditions: 50 µM; THP-1; incubation time: 4 h

Target	probe-labelled cysteine peptide fold change
MYO9B_Q13459_1876_ITTCVEMLIK (UniProt Q13459)	-0.0605
NUBP1_P53384_8_MEEVPHDCPGADSAQAGR (UniProt P53384)	1.35
PARP14_Q460N5_509_VTQHLCLK (UniProt Q460N5)	0.48
NOL9_Q5SY16_637_TVNCLLVGAIAIPHCVLK (UniProt Q5SY16)	-0.381
NT5C3B_Q969T7_73_IISEECR (UniProt Q969T7)	0.268
NOP2_P46087_463_VLLDAPCSGTGVISK (UniProt P46087)	0.0458
NOMO3_P69849_565_ISIMHEDWCWK<|>NOMO1_Q15155_565_ISIMHEDWCWK<|>NOMO2_Q5JPE7_565_ISIMHEDWCWK (UniProt Q5JPE7+Q15155+P69849)	0.28
NFKB1_P19838_61_YVCEGPSHGGLPGASSEK (UniProt P19838)	-0.824
NR2F6_P10588_316_AIALFTPDACGLSDPAHVESLQEK (UniProt P10588)	-1.1
NACC2_Q96BF6_393_NTLANSCGTGIR<|>NACC1_Q96RE7_416_NTLANSCGTGIR (UniProt Q96RE7+Q96BF6)	0.031
PAICS_P22234_266_SESQCR (UniProt P22234)	1.39
PARK7_Q99497_53_DVVICPDASLEDAK (UniProt Q99497)	0.291
NIPSNAP3A_Q9UFN0_135_QESEITYLVPWCK (UniProt Q9UFN0)	0.389
NT5DC1_Q5TFE4_139_YYFYDNYFDLPGALLCAR (UniProt Q5TFE4)	1.46
MYO6_Q9UM54_790_RVNHWLTCSR (UniProt Q9UM54)	0.475
MYO6_Q9UM54_321_MCTAMK (UniProt Q9UM54)	-0.218
P4HB_P07237_397_KNVFVEFYAPWCGHCK (UniProt P07237)	-2.76

Target	probe-labelled cysteine peptide fold change
P3H1_Q32P28_568_LDTPLYFSYSHLVCR (UniProt Q32P28)	0.386
OAT_P04181_93_YFDFLSSYSAVNQGHCHPK (UniProt P04181)	0.0378
NRAS_P01111_51_KQVVIDGETCLLDILDTAGQEEYSAMRDQYMR<|>HRAS_P01112_51_KQVVIDGETCLLDILDTAGQEEYSAMRDQYMR (UniProt P01112+P01111)	-0.642
PAK2_Q13177_352_ECLQALEFLHANQVIHR (UniProt Q13177)	0.0289
NECTIN2_Q92692_238_ADGVTVTCK (UniProt Q92692)	-0.394
NFX1_Q12986_295_STCDSENLAVINK (UniProt Q12986)	-0.0574
OSTC_Q9NRP0_14_VPFLVLECPNLK (UniProt Q9NRP0)	-0.0744
NFS1_Q9Y697_353_HHYPGCINLSFAYVEGESLLMALK (UniProt Q9Y697)	0.42
PALD1_Q9ULE6_65_VAPVVITYNCK (UniProt Q9ULE6)	-0.15
P4HB_P07237_53_YLLVEFYAPWCGHCK (UniProt P07237)	-1.6
NSDHL_Q15738_86_FFLGDLCSR (UniProt Q15738)	0.0788
NUMA1_Q14980_961_QFCSTQAALQAMER (UniProt Q14980)	-1.25
P4HTM_Q9NXG6_156_PLLFEIPGFLTDEECR (UniProt Q9NXG6)	0.492
PALD1_Q9ULE6_382_AITACAELHDLK (UniProt Q9ULE6)	-0.092
NUP205_Q92621_698_CEEYPLTR (UniProt Q92621)	-0.00172
PA2G4_Q9UQ80_85_GIAFPTSISVNNCVCHFSPLK (UniProt Q9UQ80)	-0.024
NOTCH2_Q04721_427_GADCTEDVDECAMANSNPCEHAGK (UniProt Q04721)	0.115
